Active and inactive are the calls of the source.
How the values were obtained:
[1] = target: Albumin (Bos taurus) (UniProt P02769); test: bovine serum albumin binders on microarray, profiling panel, artefact control for SMM control protein annotation, biochemical, small-molecule microarray, Alexa647 label, 635/667 nm fluorescence (AID 1118); details: BSA-A647 binding, fluorescence 635 nm, higher = more signal;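 further: score merges 667 nm emission intensity and signal-to-noise per printed compound spot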
Chain of Albumin (Bos taurus) (P02769 whole entry, looked up): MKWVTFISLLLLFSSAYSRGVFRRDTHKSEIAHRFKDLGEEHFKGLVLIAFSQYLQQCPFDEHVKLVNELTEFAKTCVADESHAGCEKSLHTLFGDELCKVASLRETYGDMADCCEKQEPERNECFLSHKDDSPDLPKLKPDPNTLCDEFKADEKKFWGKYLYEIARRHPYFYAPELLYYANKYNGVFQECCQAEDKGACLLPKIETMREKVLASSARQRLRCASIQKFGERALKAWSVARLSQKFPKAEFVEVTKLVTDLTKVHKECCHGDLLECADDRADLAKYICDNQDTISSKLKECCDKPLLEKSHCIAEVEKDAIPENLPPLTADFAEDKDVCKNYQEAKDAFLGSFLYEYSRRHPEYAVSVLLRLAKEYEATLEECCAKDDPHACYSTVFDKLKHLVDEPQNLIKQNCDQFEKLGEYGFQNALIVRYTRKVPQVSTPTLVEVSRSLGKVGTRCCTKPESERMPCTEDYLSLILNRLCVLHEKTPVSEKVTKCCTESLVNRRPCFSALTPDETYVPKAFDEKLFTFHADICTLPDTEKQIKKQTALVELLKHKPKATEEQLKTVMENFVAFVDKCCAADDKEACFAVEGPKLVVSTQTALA

[2] = small-molecule microarray binders of probe aXIP, primary screen, biochemical, NeuroSMM set, 635/667 nm fluorescence (AID 1119); details: higher = more signal, called active from +8 up or from −8 down;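 further: probe is the protein aXip251-270 applied at 1 µg/mL to compound-printed slides; binding of probe to printed compounds measured as 667 nm fluorescence plus signal to noise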
[3] = small-molecule binders of probe aNOTCH3, primary screen, biochemical, small-molecule microarray, 635/667 nm fluorescence (AID 1120); details: higher = more signal;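 further: probe is a biotin-tagged antibody raised against NOTCH3 rather than NOTCH3 protein; score merges spot fluorescence near 667 nm with spot signal to noise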
[4] = small-molecule binders of probe aNOTCH2, primary screen, biochemical, small-molecule microarray, 635/667 nm fluorescence (AID 1121); details: higher = more signal;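 further: score merges feature fluorescence read at 667 nm with its signal to noise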
[5] = target: Carbonic anhydrase 2 (Homo sapiens) (UniProt P00918); test: CAII small-molecule binders, profiling panel, biochemical, small-molecule microarray, Alexa647-labelled CAII (AID 1122); details: CAII-A647 binding fluorescence, higher = more signal
[6] = COS7 lysate on small-molecule microarray, probe aHis, 635 nm (AID 1123); details: COS7 cell lysate, fluorescence, higher = more signal;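 further: z-score combines 667nm fluorescence intensity with signal-to-noise per printed compound spot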
[7] = compound binding in COS7 lysate, probe aLAP1, primary screen, cell lysate, small-molecule microarray (AID 1124); details: probe aLAP1, fluorescence, higher = more signal;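 further: lysate comes from COS7 cells expressing LAP1 and is applied at 0.3 µg/mL; score merges spot fluorescence near 667 nm with signal-to-noise over triplicate slides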
[8] = system: Sam68 (KHDRBS1); test: Sam68 small-molecule binders, primary screen, biochemical, small-molecule microarray, 635 nm fluorescence (AID 1125); details: small-molecule microarray binding, higher = more signal;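 further: score merges 667 nm channel intensity with signal to noise over triplicate slides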
[9] = system: Chordin-like protein 2 (CHRDL2); test: CHRDL2 small-molecule binders, primary screen, biochemical, small-molecule microarray, 635 nm fluorescence (AID 1126); details: small-molecule microarray binding, fluorescence 635 nm; higher = more signal;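 further: printed compound slides probed with Chrdl2 protein at 4 µg/mL for 1 h at 4 C; score merges 667 nm emission intensity with signal to noise over three replicate slides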
[10] = target: Concanavalin-A (Canavalia ensiformis) (UniProt P02866); test: ConA small-molecule binders, primary screen, artefact control for SMM control protein annotation, biochemical, small-molecule microarray, Alexa647 label, 635 nm (AID 1127); details: ConA-A647 binding fluorescence, higher = more signal;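 further: z combines 667 nm emission intensity with signal-to-noise across three replicate slides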
Chain of Concanavalin-A (Canavalia ensiformis) (P02866 whole entry, looked up): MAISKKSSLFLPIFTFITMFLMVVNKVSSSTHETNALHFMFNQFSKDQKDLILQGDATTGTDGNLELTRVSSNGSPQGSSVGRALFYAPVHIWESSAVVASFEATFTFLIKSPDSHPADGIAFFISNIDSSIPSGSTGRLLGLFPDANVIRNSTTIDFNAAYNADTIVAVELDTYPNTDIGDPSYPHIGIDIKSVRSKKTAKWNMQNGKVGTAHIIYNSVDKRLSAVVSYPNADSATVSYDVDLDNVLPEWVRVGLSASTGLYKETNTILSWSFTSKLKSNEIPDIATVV

Row | Structure (SMILES) | composite z-score [1] | composite Z-score [2] | composite z-score [3] | composite z-score [4] | composite z-score [5] | composite z-score [6] | composite z-score [7] | composite z-score [8] | composite z-score [9] | composite z-score [10]
1 | CC(=O)OC[C@H]1O[C@H](CCON=C(C)CCN2CCc3nc(-c4ccccc4)c(-c4ccccc4)cc3C2)C=C[C@@H]1OC(C)=O | 0.768 | 0.607 (inactive) | 0.146 | -0.0877 | 0.181 | 0.761 | 0.466 | 0.975 | -0.0682 | -0.0278
2 | CC(CCC(=O)OC[C@H]1O[C@H](C#Cc2ccccc2)C=C[C@@H]1Oc1ccc(C)cc1)=NO[C@@H](C)c1cn([C@H](CO)Cc2ccccc2)nn1 | 0.0449 | -0.684 (inactive) | 0.0026 | -0.0907 | -0.122 | -0.053 | -0.592 | 0.297 | 0.145 | 0.27
3 | C[C@H](c1ccccc1)N1C(=O)[C@H]2[C@@H]3C(=CC[C@H]2C1=O)C(=O)[C@H]1O[C@H]1[C@H]3O | 0.166 | -0.0238 (inactive) | -0.111 | -0.147 | -0.182 | -0.51 | 0.172 | -0.136 | 1.02 | 0.471
4 | CCCCc1nc2c(c3c1C[C@H](C)OC3)CN(CCC(C)C)CC2 | 0.627 | -0.214 (inactive) | -0.0343 | -0.16 | 0.221 | 1.68 | 0.44 | 1.31 | 0.388 | 0.934
5 | CCN1C(=O)[C@H]2[C@H]3[C@H](O)C=CC(=O)[C@@H]3CC[C@H]2C1=O | -0.338 | -0.56 (inactive) | 0.0519 | -0.117 | -0.132 | -0.177 | 0.402 | 0.234 | 0.587 | 0.373
6 | CC(C)N1CC=CC23O[C@@H]4C=CCCOC(=O)C4[C@H]2C(=O)N(CCCCCCO)[C@@H]3C1=O (stereo not given in full) | -0.176 | 0.0157 (inactive) | -0.193 | 0.109 | 0.439 | -0.425 | 0.753 | -0.952 | -1.71 | -0.428
7 | N#Cc1ccc(NN2C(C(O)c3cc(C(F)(F)F)cc(C(F)(F)F)c3)C=CC3C(=O)N(c4ccccc4)C(=O)C32)cc1 (stereo not given) | 0.996 | 0.239 (inactive) | 0.425 | 0.0388 | 0.612 | 2.82 | 0.557 | 1.33 | -0.904 | 1.19
8 | CCCC[C@@H](O)C1=C(C)C[C@H]2C(=O)N(Cc3ccccc3)C(=O)[C@H]2[C@H]1CO | 0.0852 | -0.041 (inactive) | -0.0175 | -0.133 | -0.215 | -0.377 | 0.0292 | 0.241 | 0.538 | 0.321
9 | Cc1ccc(C2CC=C(C(=O)O)CN2S(=O)(=O)c2ccc(C)cc2)cc1 (stereo not given) | 0.921 | -0.326 (inactive) | 0.0203 | -0.0567 | 0.78 | 0.93 | 0.953 | 1.32 | 0.193 | 1.12
10 | CN1C(=O)C2C(C1=O)C1C=C(CCCO)C2C(c2ccc(CN3CCCC3)cc2)N1C (stereo not given) | -0.356 | -0.816 (inactive) | -0.068 | -0.0907 | -0.221 | -0.377 | 0.0357 | 0.239 | 0.0976 | -0.56
11 | CCOC(=O)[C@H](Cc1ccccc1)NC(=O)CCC1CC(OC(=O)NCc2ccc3c(c2)OCO3)CC2(CCCC(COC(=O)NCC3CCCCC3)O2)O1 (stereo not given in full) | 0.276 | 0.236 (inactive) | 0.0525 | -0.0891 | 0.579 | 0.575 | -0.243 | 1.3 | 0.799 | 1.06
12 | CC(=O)OC[C@H]1O[C@@H](ON=C[C@@H](C)[C@H](OCc2ccccc2)C(C)C)[C@H](OC(C)=O)[C@@H](OC(C)=O)[C@@H]1OC(C)=O | -0.25 | 0.0474 (inactive) | -0.0672 | -0.159 | -0.934 | -0.0857 | -0.246 | 0.96 | -0.838 | 0.468
13 | COc1ccc(-c2nc3c(c4c2C[C@H](C)OC4)CN(CCC(C)C)CC3)cc1 | 0.556 | 0.292 (inactive) | -0.166 | -0.0167 | 0.441 | 0.455 | -0.177 | 1.23 | 0.348 | 0.928
14 | C[C@@H](c1ccccc1)N1C(=O)[C@H]2[C@H]3[C@H](O)[C@H](O)CC(=NOC[C@@H](O)COCc4ccco4)[C@@H]3CC[C@H]2C1=O | 0.819 | 0.528 (inactive) | -0.161 | -0.185 | 0.279 | -0.359 | -0.254 | -0.779 | -0.727 | -1.07
15 | O=C1[C@H]2[C@H]3[C@H](O)[C@H](O)CC(=NO[C@@H]4O[C@H](CO)[C@@H](O)[C@H](O)[C@H]4O)[C@H]3CC[C@H]2C(=O)N1C1CCCCC1 | 0.785 | -0.0164 (inactive) | 0.11 | -0.112 | 0.124 | 0.197 | 0.3 | 1.3 | -0.298 | -0.316
16 | O=C1[C@H]2[C@H]3[C@H](O)[C@H](O)CC(=NOCc4ccccc4)[C@H]3CC[C@H]2C(=O)N1c1ccc(F)cc1F | 0.155 | -0.801 (inactive) | -0.308 | -0.265 | 0.784 | -0.137 | -0.713 | -0.626 | 0.0499 | -0.111
17 | O=C1[C@H]2[C@H]3[C@H](O)[C@H](O)CC(=NOC[C@@H](O)COCc4ccco4)[C@@H]3CC[C@H]2C(=O)N1c1ccc(F)cc1F | -0.126 | -0.397 (inactive) | -0.205 | -0.14 | -0.438 | -1.08 | 0.0425 | 0.235 | 1.38 | -0.359
18 | C#CCCCON=C1C[C@@H](O)[C@@H](O)[C@@H]2[C@@H]3C(=O)N(Cc4ccccc4)C(=O)[C@@H]3CC[C@H]12 | 0.344 | 0.497 (inactive) | -0.056 | -0.2 | -0.009 | 0.363 | -0.316 | -0.0716 | 0.477 | 0.372
19 | O=C(CS)NCCCCCNC(=O)[C@H]1C[C@H]2C(=O)N3CCC[C@H]3C(=O)N2[C@H]1c1cccc(OCCO)c1 | -1.4 | 0.62 (inactive) | 0.121 | -0.101 | 0.46 | 2.45 | 0.729 | 1.34 | 1.4 | 1.2
20 | CCOC(=O)NN=C1C[C@@H](O)[C@@H](O)[C@@H]2[C@@H]3C(=O)N(CC)C(=O)[C@@H]3CC[C@@H]12 | 0.338 | 0.112 (inactive) | -0.0864 | -0.125 | 0.735 | 0.472 | -0.0313 | 0.976 | 0.0151 | 0.481
21 | COc1ccc(O[C@H]2C=C[C@@H](c3ccccc3)O[C@@H]2COC(=O)N2CCCCC2)cc1 | -0.725 | 0.0229 (inactive) | -0.131 | -0.111 | -0.29 | -0.482 | 0.0033 | -0.907 | 0.387 | -0.578
22 | CCOC(=O)CCN1C(=O)[C@H]2[C@H]3[C@H](O)C=CC(=O)[C@@H]3CC[C@H]2C1=O | -0.186 | 0.422 (inactive) | -0.0449 | -0.0686 | -0.078 | 0.107 | -0.225 | 0.323 | 0.34 | 0.412
23 | CO[C@@H]1COC(=O)CC=C[C@@H](C)COC(=O)[C@H](COCc2ccccc2)NC(=O)CC=C[C@H]1C | -1.2 | 1.13 (inactive) | -0.111 | -0.108 | -0.788 | -0.843 | 0.864 | -0.597 | 1.48 | -2.62

Reference: PubChem BioAssay
